Rows were chosen to be rich in hits. Some 4.3% of all compounds tested hit in one or more screens of this group.
KKLEB tox – reduces viability of KKLEB cystic fibrosis airway cells; KKLEB CF airway cells viability, ATPlite luminescence, overnight; stronger effect = lower value; cells stimulated with P. aeruginosa culture filtrate; activity change (cytotoxicity), % at 5 µM; 360,000 compounds, 0.36% hits; AID 602141;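 active = corrected activity change at or below -50% at 5 µM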
CF NFkB inh – cystic fibrosis NF-kB activation inhibition | 360,000 compounds, 0.86% hits | inhibition, % at 5 µM | KKLEB NF-kB-GFP reporter, PAF-induced, GFP fluorescence overnight | AID 588850;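 active = at least 50% inhibition at 5 µM, scaled per plate between neutral and stimulator controls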;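 note: PAF is a Pseudomonas aeruginosa culture filtrate used as stimulus; plate controls were PAF-stimulated DMSO wells for no effect and unstimulated DMSO wells for full effect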
CHOP inh – inhibitors of CHOP induction in ER stress response | CHO-K1 CHOP-promoter luciferase, tunicamycin-induced, 15-18 h | inhibition, % at 10 µM | 220,000 compounds, 3.8% hits | AID 2732;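 active = compounds that reduced the stress-induced luciferase reporter signal by more than about 70% of percent inhibition, limit read from the data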;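 note: 0% = tunicamycin plus vehicle and 100% = wells without tunicamycin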
Peg3 promoter – Peg3 promoter activity inhibition | inhibition, % at 20 µM | AID 588405 | HeLa PEG-Prom luciferase reporter, luminescence, overnight | 360,000 compounds, 1.7% hits;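 active = inhibition of at least 50% at 20 µM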
MITF TRPM1 inh – MITF TRPM1 promoter inhibition in SK-MEL-5 cells. SK-MEL-5 TRPM1 promoter luciferase, 24 h. inhibition, % at 12.5 µM. 330,000 compounds, 0.83% hits;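 active = mean inhibition across replicates of 60% or more, whatever share of single replicates reaches that level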
HIF-2a inh – HIF-2a inhibition; AID 624352; 360,000 compounds, 0.72% hits; 786-0 RCC cells HIF-2a reporter, luciferase luminescence, overnight; inhibition, % at 18.8 µM;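 active = inhibition of the luminescence signal of 40% or more relative to plate controls, in a single-dose primary screen at 18.75 µM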
Active calls of the source: *; . = no result shown.

SMILES	KKLEB tox	CF NFkB inh	CHOP inh	Peg3 promoter	MITF TRPM1 inh	HIF-2a inh
Clc1ccc(OCc2nnc(SCc3nc4ccccc4[nH]3)n2Cc2ccco2)cc1	5.2	-6.0	81.1*	5.7	21.3	4.9
CC(C)C(NC(=O)C(NC(=O)C1OC2OC(C)(C)OC2C2OC(C)(C)OC12)C(C)C)C(=O)O (stereo unspecified)	-1.9	12.0	7.8	-3.5	1.0	20.6
O=C(CN(C1CCCCC1)C1CCCCC1)N1CCc2ccccc2C1	-7.2	0.6	87.1*	34.1	5.1	25.9
CNS(=O)(=O)c1ccc2nc(NC(=O)c3ccc(N4C(=O)CCC4=O)cc3)sc2c1	-1.7	3.7	-27.7	-1.7	0.6	2.8
Nn1c(SCC(=O)NC2CCS(=O)(=O)C2)nc2scc(-c3ccccc3)c2c1=O (stereo unspecified)	8.3	-16.4	.	-7.8	-5.7	9.1
CC(Nc1ccc(Br)cc1)C(=O)N/N=C/c1ccccc1OCc1ccccc1 (stereo unspecified)	0.3	-19.1	91.6*	-9.3	-9.6	8.1
CCN(CC)c1nc(Nc2ccc(Cl)cc2)nc(OCC#N)n1	-6.2	24.2	92.9*	11.7	2.2	14.0
CN(C)c1ccc2c(c1)C(=NO)c1ccccc1-2	2.9	0.3	.	-323.1	-48.3	-298.7
CCCCCc1ccc(C(=O)CCC(=O)OCC(=O)N(CC)c2c(N)n(Cc3ccccc3)c(=O)[nH]c2=O)cc1	5.6	-9.4	.	-30.9	11.3	-5.0
CCc1nc2ccc(C(=O)N(C)Cc3ccccc3)cn2c1N(CC)CCN(C)C	3.1	-8.3	.	-6.2	.	1.6
CCCCN(CCCC)S(=O)(=O)c1ccc(NS(=O)(=O)c2ccc(NC(C)=O)cc2)cc1	-10.2	3.4	93.0*	4.2	-5.2	-1.4
O=C(NC(=S)NCc1ccccc1)c1ccccc1	-2.4	6.3	10.8	-21.0	104.3*	-11.9
COc1ccc2cc3c(N)nn(C(=O)Cc4ccc(Cl)cc4)c3nc2c1	-6.2	21.6	82.9*	15.4	0.5	8.4
CCOC(=O)c1cc(-c2ccccc2)n(CC(=O)Nc2ccc(OCC)cc2)c1C	3.3	13.8	80.2*	21.6	14.8	16.7
O=C(Nc1nnc([C@@H]2C[C@H](O)[C@@H](CO)O2)s1)c1cccc(C(F)(F)F)c1	2.4	7.2	.	6.9	.	-3.4
Nc1nccnc1C(=O)OCC(=O)C12CC3CC(CC(C3)C1)C2	-6.2	10.3	.	-24.3	-9.7	5.7
COC(=O)c1ccc(-c2nc3cc(Cl)c(N)cc3s2)cc1	-52.8*	-20.3	32.9	43.0	15.8	-92.2
CCC1(C)Cc2ccccc2-c2nc(-c3ccccc3)oc(=O)c21 (stereo unspecified)	2.9	-6.8	79.6*	10.5	-3.5	-10.1
CCOC(=O)C(=CNc1ccc(N2CCCCC2)c(S(=O)(=O)Nc2ccccc2OC)c1)C(=O)OCC	9.0	-0.8	.	10.7	10.4	6.8
C=C(C1=CCN(S(=O)(=O)C(C)(C)C)[C@@H]1CCO)c1ccccc1	-0.3	-10.7	.	-5.1	-4.5	6.4
CCCCN(Cc1ccccc1)c1ncnc2nc[nH]c12	4.6	30.6	75.0*	-213.0	.	-142.4
CCOC(=O)c1cc(C)sc1NC(=O)C(c1ccccc1)c1ccccc1	-20.8	24.0	12.8	19.2	-1.0	11.7
COc1ccc(C)cc1Nc1n[n+](-c2ccccc2)c(-c2ccc(OC)c(OC)c2OC)s1	-5.9	8.5	.	3.0	25.7	6.1
COC(=O)c1ccc(CNC(=O)c2ccc(S(=O)(=O)N3CCCC(C)C3)cc2)cc1 (stereo unspecified)	-0.5	5.8	.	18.6	3.3	11.8
COc1ccc(Nc2nnc(SCC(=O)Nc3cc(C)on3)s2)cc1	3.9	-1.5	84.9*	-4.2	-7.6	-13.0
SMILES	KKLEB tox	CF NFkB inh	CHOP inh	Peg3 promoter	MITF TRPM1 inh	HIF-2a inh
COc1ccc(OC)c(-c2nc(C(=O)NCC3CCCO3)cc3c2[nH]c2ccccc23)c1 (stereo unspecified)	-1.1	17.8	.	25.4	18.6	20.0
C=C1C(=O)[C@]23C[C@H]1CCC2[C@@]1(C)C(C[C@@H]3O)[C@](C)(C(=O)OC)CC[C@@H]1OC(C)=O (stereo partly specified)	-100.5*	89.3*	.	102.2*	.	97.7*
COCOc1cc(O)c(C(=O)/C=C/c2ccccc2)c(OCOC)c1	-3.4	40.0	.	94.5*	28.1	37.1
Cc1ccc(S(=O)(=O)c2ccc(C)cc2)cc1	2.0	7.7	27.1	3.3	-9.3	-6.8
C[C@H]1CN([C@@H](C)CO)C(=O)c2cccc(NC(=O)Nc3ccc(C(F)(F)F)cc3)c2O[C@@H]1CN(C)Cc1ccc(Cl)c(Cl)c1	-48.4	67.8*	.	97.0*	45.7	-35.7
Cc1ccc(-n2nnnc2CNC(=O)c2ccc([N+](=O)[O-])o2)cc1C	5.2	-21.8	.	22.2	62.2*	20.2
CC(C(=O)Nc1ccccc1)N(C)CCOc1ccc(Br)cc1 (stereo unspecified)	15.8	-15.8	83.6*	9.7	4.6	-1.2
O=C(/C=C/c1ccnc2ccccc12)c1cccs1	-14.0	60.9*	-12.8	101.7*	31.0	-97.5
COc1cc(C(C)=O)ccc1OCC(=O)Nc1ccc(C)c(S(=O)(=O)N2CCCCCC2)c1	4.1	11.4	.	55.4*	32.5	29.2
CCOC(=O)c1c(NC(=O)CSc2n[nH]c(-c3ccco3)n2)sc(C)c1C	-8.2	16.4	32.7	2.7	3.8	7.1
CCOC(=O)C1CCCN(C(=O)c2ccc3c(c2)C(C)(C)CCC3(C)C)CC1 (stereo unspecified)	-5.6	4.4	.	35.6	.	26.3
O=C(N/N=C/C=C/c1ccccc1[N+](=O)[O-])c1cccs1	-0.3	-1.3	26.3	-51.8	-6.4	-63.1
CCCCCCN1CC(O)=C(c2nc3ccccc3[nH]2)C1=N	-18.9	15.9	83.5*	-3.1	-21.0	-44.9
COC(=O)C[C@@H]1CC[C@@H](NC(C)=O)[C@@H](CO)O1	.	.	.	.	.	0.0
O=C(O)c1ccc(C(=O)Nc2ccc(F)cc2)cc1	-5.9	-15.6	.	7.9	105.7*	0.7
O=C(Nc1ccc2c(c1)OCCO2)C(CCc1ccccc1)N1CCC(Cc2ccccc2)CC1 (stereo unspecified)	-0.4	-18.8	.	-103.9	.	-272.6
CC1(C)CC(NC(=O)c2cc(S(=O)(=O)N3CCOCC3)ccc2Cl)CC(C)(C)N1	-25.5	3.1	.	2.1	1.6	-3.1
Cc1cccc(Nc2nc(OCC#N)nc(N(C)C)n2)c1	-1.3	1.0	.	26.4	14.4	11.9
O=c1[nH]c(SCc2ccccc2Cl)nc2c1cnn2-c1ccccc1	-8.0	23.7	95.8*	35.6	-2.5	11.6
O=C(COC(=O)c1sc2ccccc2c1Cl)NCC1CCCCC1	9.0	-15.5	34.5	59.0*	1.7	8.2
CC1=C(C(=O)N(C(C)C)C(C)C)CC(CC(=O)NCc2cccc3ccccc23)C(=O)N1Cc1ccccc1 (stereo unspecified)	2.9	-14.5	.	10.3	.	-1.8
O=S(=O)(c1ccc(Br)cc1)c1nc(-c2ccco2)oc1NCC1CCCO1 (stereo unspecified)	-3.5	-7.3	16.4	18.4	5.7	13.6
